Four molecules from PubChem BioAssay (NCATS) can be followed below.

Unmarked numbers belong to inactive results. Inconclusive results are not listed. The source made the active and inactive calls. Unless noted, calls follow the shape of the dose curve; as a rule, active = well fitted curve in the direction sought with a large enough effect; inconclusive = small, poorly fitted or top-dose-only effect, or another doubt; inactive = no such curve, though single readings can be large; an effect the other way counts as inactive or inconclusive. Bounds are passed on as bounds.

A short description of experiment [1]: Quantitative high throughput screen for delayed death inhibitors of the malarial parasite plastid, 48 hour incubation (AID 488752). Also: % is scaled to controls: 0 for no effect and ±100 for the full control effect; nearly all actives have a fitted effect of over 65% in size. To be noted: Plasmodium falciparum growth; series mostly up to 28.7 µM. The method in brief:
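Erythrocytes infected with P. falciparum carrying an integrated firefly luciferase reporter (2% hematocrit, 0.1% parasitemia final) were exposed to compounds in RPMI 1640/0.5% Albumax for 48 h at 37 C, 5% CO2. Growth inhibition was scored as reduced luminescence.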

Experiment [2] concerns the target Transient receptor potential cation channel subfamily V member 1 (Homo sapiens) (UniProt Q8NER1). Nature of the experiment: HTS Assay for Compounds that Act as Enhancers of the Vanilloid Receptor 1 (AID 488979). Also: 0% is about no effect. The note with it: TRPV1-expressing cells, enhancer of channel activity; series mostly up to 41.7 µM. An outline of the steps: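 Calcium influx kinetics via Fluo-8 (480/520 nm) in TRPV1-expressing cells, 2000/well cultured overnight at 35.5C. Compound-alone read 3 min (agonist phase), followed by EC20 capsaicin challenge for 2 min (enhancer phase).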

Experiment [3] deals with Thyrotropin receptor (Homo sapiens) (UniProt P16473). As to the kind of experiment: qHTS Assay for Antagonists of the Thyroid Stimulating Hormone Receptor (AID 488980). Also: 0% is about no effect. The note with it: TSHR-expressing cells, cAMP antagonist read-out; series mostly up to 57.5 µM. The method in brief:
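TSHR-transfected HEK293 cells (2000/well) in HEPES-buffered HBSS with 70 uM RO 20-1724 were stimulated with 4 nM TSH (EC80, final) in the presence of compound. cAMP was measured by HTRF competition after lysis and 30 min at RT.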
Background: In qHTS, concentration-response curves come from the screen itself.

The target of experiment [4] is Thyrotropin-releasing hormone receptor (Homo sapiens) (UniProt P34981). Nature of the experiment: qHTS for Small Molecule Agonists and Allosteric Enhancers of Human TRH Receptor: Validation Screen for Agonists (AID 493127;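 active = calcium activation more than 3 SD above the typical response in the agonist read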;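 also: intracellular calcium rise by fluo-8 fluorescence before TRH EC20 addition; 0% is about no effect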). To be noted: TRH receptor agonist cell assay; at 2 µM; stronger effect = higher value. An outline of the steps:
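TRHR-expressing cells were plated overnight in serum-containing medium, then loaded with fluo-8 calcium dye at room temperature for 30 min–1.5 h. After a 10 s baseline, compound was pin-transferred and calcium fluorescence (ex 480/em 530) read kinetically for agonist response.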

Experiment [5] has as its target Galactokinase (Homo sapiens) (UniProt P51570). Nature of the experiment: qHTS Validation Assay for Inhibitors of Human Galactokinase (GALK) (AID 493189). Also: 0% is about no effect. To be noted: purified human GALK enzyme activity, qHTS 7-point titration; series mostly up to 57.5 µM. An outline of the steps:
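GALK (5 nM) with 35 uM ATP and 100 uM galactose in HEPES pH 8.0 with MgCl2, NaCl, DTT and BSA. Reaction ran 1 h at room temperature. Residual ATP read by Kinase-Glo Plus luminescence.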

A short description of experiment [6]: Validation screen for small molecules that induce DNA re-replication in SW480 colon adenocarcinoma cells (AID 504364). Also: 0% is about no effect. The note with it: DNA re-replication phenotype (high-content imaging); series mostly up to 46.1 µM. The method in brief:
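SW480 cells seeded at 250 per well were exposed to compound or DMSO for 48 hr at 37 C, 5% CO2, then stained with Hoechst for 40 min. DNA content per nucleus was imaged (405 nm ex, 500-530 nm em).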

Experiment [7] deals with Luciferin 4-monooxygenase (Photinus pyralis) (UniProt P08659). Nature of the experiment: Biochemical firefly luciferase enzyme assay for NPC (AID 624030).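 Also: purified P. pyralis luciferase at 10 nM with luciferin and ATP substrate; 0% = DMSO and -100% = full luciferase inhibition by PTC124 control; nearly all actives have a fitted effect of over 70% in size.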 To be noted: purified P. pyralis luciferase, luminescence, 5 min; series mostly up to 58.6 µM. The method in brief: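 Direct inhibition of firefly luciferase enzyme (10 nM final, 50 mM Tris Acetate) assessed by luminescence within 5 minutes. Percent activity scaled between DMSO and PTC124 positive control, with concentration-effect curves classified by fit quality and response.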
Chain of Luciferin 4-monooxygenase (Photinus pyralis) (P08659 whole entry, looked up): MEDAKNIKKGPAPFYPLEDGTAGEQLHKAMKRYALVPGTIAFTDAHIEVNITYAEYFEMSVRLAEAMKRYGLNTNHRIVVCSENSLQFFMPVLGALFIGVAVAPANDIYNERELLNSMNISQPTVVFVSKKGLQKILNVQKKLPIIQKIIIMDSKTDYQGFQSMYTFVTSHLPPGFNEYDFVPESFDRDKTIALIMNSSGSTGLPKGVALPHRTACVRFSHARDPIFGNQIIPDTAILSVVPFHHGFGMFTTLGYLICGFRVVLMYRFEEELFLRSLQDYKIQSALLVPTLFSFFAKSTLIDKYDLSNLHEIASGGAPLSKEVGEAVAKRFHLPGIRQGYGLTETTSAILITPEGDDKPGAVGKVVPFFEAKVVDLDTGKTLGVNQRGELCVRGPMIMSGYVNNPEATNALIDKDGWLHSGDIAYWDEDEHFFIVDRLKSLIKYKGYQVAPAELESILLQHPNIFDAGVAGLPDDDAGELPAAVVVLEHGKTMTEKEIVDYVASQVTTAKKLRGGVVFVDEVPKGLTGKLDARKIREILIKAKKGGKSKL

Experiment [8] is described as follows: S16 Schwann cell PMP22 intronic element beta-lactamase assay (AID 624044; calls by dose curve; also: potency is read from the fitted curve at half-maximal effect; nearly all actives have a fitted effect of over 15% in size). To be noted: S16 rat Schwann cells, PMP22 element beta-lactamase FRET, 24 h; series mostly up to 38.3 µM. The method in brief:
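Rat S16 Schwann cells with beta-Lac driven by a PMP22 intronic element, compound-treated 24 h at 37 °C. LiveBLAzer FRET B/G read: 460 nm normalized to potassium clavulanate vs DMSO; 535 nm FRET as viability; concentration-effect curves classified.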

A short description of experiment [9]: Cell Viability - BJ (AID 421; calls by dose curve;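 also: potency is read from the fitted curve at half-maximal effect; cells exposed to compound for 40 hours at 37 °C before readout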). To be noted: BJ fibroblast viability, qHTS. The method in brief: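 Luminescent ATP signal (CellTiter-Glo, 20 min at room temperature) served as the read-out of viable BJ cells after 40 hours of compound treatment. Responses were scaled between DMSO and 100 uM tamoxifen, and AC50 values were obtained by Hill modeling.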
Experiment [10] is described as follows: Cell Viability - Jurkat (AID 426;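 active = dose-dependent loss of cell ATP signal giving a full or clear fitted curve, ranked by lower potency value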; also: potency is read from the fitted curve at half-maximal effect). The note with it: qHTS. An outline of the steps: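 Jurkat (clone E6-1, human T-cell leukemia) cells, 5000/well in complete medium, were exposed to compound for 40 hr at 37 °C. Viability was read as intracellular ATP by CellTiter-Glo luminescence; AC50 came from Hill fits of concentration-response data.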
Experiment [11] in a line: Cell Viability - Hek293 (AID 427;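 active = compounds whose dose-response curve shows a full or clear partial loss of cell viability, called from curve shape rather than a numeric limit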;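 also: potency is read from the fitted curve at half-maximal effect; cells exposed to compound for 40 hours at 37 °C before reading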). To be noted: qHTS. An outline of the steps: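 Luminescent ATP read-out (CellTiter-Glo, 20 min RT) after 40 hr compound exposure at 37 °C in complete medium. Signal normalized to DMSO (basal) and 100 uM tamoxifen (100% inhibition); concentration-response fitted with the standard Hill equation to give AC50.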
Experiment [12] can be described thus: Cell Viability - HepG2 (AID 433; calls by dose curve;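 also: potency is read from the fitted curve at half-maximal effect; potency for ATP loss meaning cytotoxicity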). To be noted: qHTS. An outline of the steps:
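HepG2 cells, 1500 per well, treated 40 hr at 37 °C in complete medium; viability from intracellular ATP by CellTiter-Glo luminescence. Normalized to DMSO and 100 uM tamoxifen; AC50 from Hill fit of qHTS concentration-response.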

Experiment [13] is described as follows: Cell Viability - MRC5 (AID 434; calls by dose curve;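 also: potency is read from the fitted curve at half-maximal effect; potency reflects cytotoxicity seen as loss of intracellular ATP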). To be noted: MRC5 lung fibroblast viability, qHTS. An outline of the steps:
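qHTS cytotoxicity in human lung fibroblast MRC5 cells; 40 hr treatment, 37 °C; cellular ATP by luciferase luminescence; DMSO = 0%, 100 uM tamoxifen = 100% inhibition; Hill-fit AC50.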

Experiment [14] can be described thus: Cell Viability - SK-N-SH (AID 435; calls by dose curve;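 also: potency is read from the fitted curve at half-maximal effect; compound exposure lasted 40 h at 37 °C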). To be noted: SK-N-SH neuroblastoma cell viability qHTS. An outline of the steps: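 SK-N-SH neuroblastoma cells (1500/well) treated 40 h at 37 °C in complete medium; viability read as cellular ATP by CellTiter-Glo luminescence. Normalized to DMSO and 100 uM tamoxifen; AC50 from Hill fits of qHTS concentration-response.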
Experiment [15] is described as follows: Cell Viability - N2a (AID 540).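 Also: plate controls were DMSO alone for no effect and tamoxifen control for full effect; nearly all actives have a fitted effect of over 45% in size.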 To be noted: N2a mouse neuroblastoma cell viability; at 92.2 µM (top of the series). An outline of the steps: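 Mouse neuroblastoma N2a cells (1500/well) were preincubated 5 hr at 37 °C, then exposed to compounds for 40 hr at 37 °C in complete medium. Viability was read as intracellular ATP by CellTiter-Glo luminescence; AC50 from Hill fits.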

A short description of experiment [16]: Cell Viability - NIH 3T3 (AID 541).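 Also: plate controls were DMSO alone for no effect and tamoxifen positive control for full effect; nearly all actives have a fitted effect of over 25% in size.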 The note with it: NIH 3T3 cell viability, qHTS; at 92.2 µM (top of the series). An outline of the steps:
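NIH 3T3 mouse embryo fibroblasts (1000 cells/well) were plated in complete medium and treated with compound for 40 hr at 37 °C. Viability was read as intracellular ATP by CellTiter-Glo luminescence; AC50 values came from Hill-equation fits of concentration-response data.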

A short description of experiment [17]: Cell Viability - HUV-EC-C (AID 542). Also: % is scaled to controls: 0 for no effect and ±100 for the full control effect; nearly all actives have a fitted effect of over 35% in size. To be noted: HUV-EC-C endothelial cell viability, qHTS; series mostly up to 92.2 µM. An outline of the steps: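 HUV-EC-C normal human vascular endothelial cells, 1000 cells/well, pre-incubated 5 hr at 37 °C, then exposed to compounds for 40 hr at 37 °C in complete medium. Viability measured as intracellular ATP by CellTiter-Glo luminescence; AC50 from Hill fits.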

Experiment [18] can be described thus: qHTS Assay for Identification of Small Molecule Inducers of Hypoxia Response (AID 2120; active = well fitted curve in the direction sought with a large enough effect in the signal ratio, with a control signal flat, not every such curve was filed as active; the % refers to the signal ratio; also: 0% is about no effect). To be noted: hypoxia response reporter cells, beta-lactamase ratio readout; series mostly up to 104 µM. The method in brief:
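HRE-beta-lactamase reporter in CellSensor HRE-bla ME-180 cells, 2500 cells/well in Opti-MEM with 0.5% dialyzed FBS; compounds tested as titration series, 17 h at 37 degrees C. CCF4 substrate 2.5 h at room temperature; AC50 from 460/530 nm ratio.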

The target of experiment [19] is Glutathione peroxidase 1 (Homo sapiens) (UniProt P07203). Nature of the experiment: Primary qHTS Assay for Inhibitors of Recombinant Selenoprotein Glutathione Peroxidase 1 (GPX1) (AID 1845191). Also: nearly all actives have a fitted effect of over 65% in size. To be noted: recombinant GPX1, GR-coupled NADPH fluorescence, 15 min; series mostly up to 48.8 µM. The method in brief: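 10 nM GPX1 + cpd, 30 min RT; start w/ 1 mM GSH, 0.5 mM cumene hydroperoxide, 0.5 mM NADPH, 100 nM GR, 0.01% BSA; buffer 50 mM Tris-HCl pH 7.5, 2 mM EDTA, 150 mM NaCl; Fl 340/450, 0 & 15 min.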
Chain of Glutathione peroxidase 1 (Homo sapiens) (P07203 whole entry, looked up): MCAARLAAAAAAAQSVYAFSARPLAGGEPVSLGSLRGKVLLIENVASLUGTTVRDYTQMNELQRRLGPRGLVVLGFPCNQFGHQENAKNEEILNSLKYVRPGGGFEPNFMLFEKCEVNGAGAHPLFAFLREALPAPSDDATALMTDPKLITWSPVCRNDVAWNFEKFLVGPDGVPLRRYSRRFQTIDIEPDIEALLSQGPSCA

The target in experiment [20] is Phospholipid hydroperoxide glutathione peroxidase GPX4 (Homo sapiens) (UniProt P36969). Nature of the experiment: Primary qHTS Assay for Inhibitors of Recombinant Selenoprotein Glutathione Peroxidase 4 (GPX4) (AID 1845192). Also: nearly all actives have a fitted effect of over 65% in size. To be noted: recombinant GPX4, GR-coupled NADPH fluorescence, 15 min; series mostly up to 50 µM. An outline of the steps:
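NADPH consumption, followed by fluorescence at 340/450 nm between 0 and 15 min, reports GPX4 activity via coupled glutathione reductase (100 nM). Enzyme 200 nM was pre-exposed to compound 30 min; 0.5 mM cumene hydroperoxide and 1 mM GSH served as substrates.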

Chain of Thyrotropin receptor (Homo sapiens) (P16473 whole entry, looked up): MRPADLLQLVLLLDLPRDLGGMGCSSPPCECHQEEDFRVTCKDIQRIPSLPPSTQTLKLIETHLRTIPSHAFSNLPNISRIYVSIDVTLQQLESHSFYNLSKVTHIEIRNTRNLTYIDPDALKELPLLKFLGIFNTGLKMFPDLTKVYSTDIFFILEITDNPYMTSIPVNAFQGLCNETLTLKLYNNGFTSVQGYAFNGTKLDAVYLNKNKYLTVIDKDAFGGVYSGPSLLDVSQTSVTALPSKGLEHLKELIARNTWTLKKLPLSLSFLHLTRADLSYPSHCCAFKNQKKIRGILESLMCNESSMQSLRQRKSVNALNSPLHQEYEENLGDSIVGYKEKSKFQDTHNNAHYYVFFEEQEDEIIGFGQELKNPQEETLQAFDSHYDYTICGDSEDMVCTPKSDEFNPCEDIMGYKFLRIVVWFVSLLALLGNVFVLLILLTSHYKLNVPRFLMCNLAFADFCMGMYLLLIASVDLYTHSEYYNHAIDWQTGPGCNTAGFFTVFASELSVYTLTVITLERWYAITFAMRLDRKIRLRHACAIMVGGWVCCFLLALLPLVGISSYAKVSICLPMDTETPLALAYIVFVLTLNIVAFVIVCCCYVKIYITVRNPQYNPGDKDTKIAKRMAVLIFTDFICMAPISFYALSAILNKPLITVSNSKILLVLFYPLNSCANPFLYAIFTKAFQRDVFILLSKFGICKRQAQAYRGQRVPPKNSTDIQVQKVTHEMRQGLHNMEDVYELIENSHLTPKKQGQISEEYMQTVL
Chain of Phospholipid hydroperoxide glutathione peroxidase GPX4 (Homo sapiens) (P36969 whole entry, looked up): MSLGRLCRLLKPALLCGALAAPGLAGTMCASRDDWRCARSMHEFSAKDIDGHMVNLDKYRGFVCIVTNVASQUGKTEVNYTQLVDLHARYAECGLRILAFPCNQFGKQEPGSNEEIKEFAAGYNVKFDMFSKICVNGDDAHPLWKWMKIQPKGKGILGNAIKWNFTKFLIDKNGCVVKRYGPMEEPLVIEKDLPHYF
Chain of Thyrotropin-releasing hormone receptor (Homo sapiens) (P34981 whole entry, looked up): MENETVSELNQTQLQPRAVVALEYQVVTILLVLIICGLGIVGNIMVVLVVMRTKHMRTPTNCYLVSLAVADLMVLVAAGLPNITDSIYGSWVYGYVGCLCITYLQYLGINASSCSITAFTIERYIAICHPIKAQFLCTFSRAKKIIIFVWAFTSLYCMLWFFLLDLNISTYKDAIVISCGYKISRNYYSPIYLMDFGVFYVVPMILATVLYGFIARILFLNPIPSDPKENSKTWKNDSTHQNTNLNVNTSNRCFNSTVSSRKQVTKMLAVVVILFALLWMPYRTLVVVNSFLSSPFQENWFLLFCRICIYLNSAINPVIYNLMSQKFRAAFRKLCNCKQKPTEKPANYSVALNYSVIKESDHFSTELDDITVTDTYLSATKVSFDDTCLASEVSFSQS
Chain of Transient receptor potential cation channel subfamily V member 1 (Homo sapiens) (Q8NER1 whole entry, looked up): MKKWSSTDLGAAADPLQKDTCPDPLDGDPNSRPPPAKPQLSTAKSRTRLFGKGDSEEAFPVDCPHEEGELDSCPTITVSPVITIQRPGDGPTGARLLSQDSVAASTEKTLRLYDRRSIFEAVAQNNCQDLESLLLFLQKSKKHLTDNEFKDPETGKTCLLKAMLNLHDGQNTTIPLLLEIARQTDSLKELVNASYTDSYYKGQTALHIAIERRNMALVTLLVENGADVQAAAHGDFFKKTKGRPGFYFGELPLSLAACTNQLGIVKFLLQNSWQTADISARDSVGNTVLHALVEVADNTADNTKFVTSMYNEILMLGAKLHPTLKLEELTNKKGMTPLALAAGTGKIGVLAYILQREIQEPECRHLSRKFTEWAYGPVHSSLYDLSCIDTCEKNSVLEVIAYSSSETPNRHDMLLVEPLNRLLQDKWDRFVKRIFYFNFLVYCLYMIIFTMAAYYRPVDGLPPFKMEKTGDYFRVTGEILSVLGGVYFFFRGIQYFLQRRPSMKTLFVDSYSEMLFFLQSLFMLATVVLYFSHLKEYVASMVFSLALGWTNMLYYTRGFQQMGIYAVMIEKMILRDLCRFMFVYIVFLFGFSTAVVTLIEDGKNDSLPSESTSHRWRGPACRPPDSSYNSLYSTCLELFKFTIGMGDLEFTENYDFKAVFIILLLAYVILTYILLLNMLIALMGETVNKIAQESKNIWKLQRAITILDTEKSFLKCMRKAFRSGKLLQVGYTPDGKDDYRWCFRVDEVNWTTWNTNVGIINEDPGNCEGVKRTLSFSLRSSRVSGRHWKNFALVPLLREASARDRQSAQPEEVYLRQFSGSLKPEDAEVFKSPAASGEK
Chain of Galactokinase (Homo sapiens) (P51570 whole entry, looked up): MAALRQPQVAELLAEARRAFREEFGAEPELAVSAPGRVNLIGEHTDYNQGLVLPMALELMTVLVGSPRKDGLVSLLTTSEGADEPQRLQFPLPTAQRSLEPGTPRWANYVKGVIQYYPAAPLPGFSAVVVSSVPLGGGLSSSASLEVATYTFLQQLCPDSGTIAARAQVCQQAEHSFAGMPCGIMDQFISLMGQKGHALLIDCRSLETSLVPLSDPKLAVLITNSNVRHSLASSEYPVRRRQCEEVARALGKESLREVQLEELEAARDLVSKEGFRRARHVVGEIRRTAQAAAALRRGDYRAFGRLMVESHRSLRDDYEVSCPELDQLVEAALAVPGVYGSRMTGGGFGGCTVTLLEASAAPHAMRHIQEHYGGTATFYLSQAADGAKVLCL

For `CC(=O)OCC1=C(C(=O)[O-])N2C(=O)[C@@H](NC(=O)CCC[C@@H](N)C(=O)[O-])[C@H]2SC1.[Zn+2]`, the Potency entry in [1] and in [6] was “inactive” in each case. The result in experiment [2], in experiment [3] and in [5] was inactive. Moreover, in [4], the activation is 1.25%.

On to `Nc1ncnc2c1ncn2[C@@H]1O[C@H](COP(=O)(O)OP(=O)(O)OP(=O)(O)O)[C@@H](O)[C@H]1O`, for which the Potency result in experiment [7] is “inactive”.

Turning to `COC(=O)C[C@](O)(CCCC(C)(C)O)C(=O)O[C@@H]1C(OC)=C[C@]23CCCN2CCc2cc4c(cc2[C@H]13)OCO4`, the Potency in experiment [8] is 0.0891 µM (active).

Take `Cc1ccccc1O`: the Potency in experiment [9], in experiment [10], in experiment [11], in [12], in [13] and in experiment [14] was > 92 µM in each case. Besides, the results for the activity change, negative = cytotoxicity in experiment [15] and in experiment [16] were 4.57% and 8.87%, respectively. Moreover, the outcome in [17] and in experiment [18] was inactive. Moreover, the Potency result in [19] and in [20] was “inactive” in each case.
